The text below walks through data of the supplement of paper PMC11006884.

Of roughly 6,500 targets only a part is listed; those with a hit were picked by preference. About 2% of all pairs of compound and target were hits. Values without a mark were called inactive.

Chain of UniProt P51991 (P51991 whole entry, looked up): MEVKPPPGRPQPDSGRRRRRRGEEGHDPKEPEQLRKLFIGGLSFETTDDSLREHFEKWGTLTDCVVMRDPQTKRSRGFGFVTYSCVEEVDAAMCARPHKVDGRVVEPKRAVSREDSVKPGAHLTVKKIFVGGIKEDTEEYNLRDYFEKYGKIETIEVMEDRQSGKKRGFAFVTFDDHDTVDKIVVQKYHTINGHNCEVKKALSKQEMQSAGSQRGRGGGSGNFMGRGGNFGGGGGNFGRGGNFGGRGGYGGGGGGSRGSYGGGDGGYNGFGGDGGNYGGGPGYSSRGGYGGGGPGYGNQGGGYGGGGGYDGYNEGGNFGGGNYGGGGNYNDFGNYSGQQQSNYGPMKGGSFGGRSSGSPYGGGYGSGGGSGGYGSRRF
Chain of UniProt P17655 (P17655 whole entry, looked up): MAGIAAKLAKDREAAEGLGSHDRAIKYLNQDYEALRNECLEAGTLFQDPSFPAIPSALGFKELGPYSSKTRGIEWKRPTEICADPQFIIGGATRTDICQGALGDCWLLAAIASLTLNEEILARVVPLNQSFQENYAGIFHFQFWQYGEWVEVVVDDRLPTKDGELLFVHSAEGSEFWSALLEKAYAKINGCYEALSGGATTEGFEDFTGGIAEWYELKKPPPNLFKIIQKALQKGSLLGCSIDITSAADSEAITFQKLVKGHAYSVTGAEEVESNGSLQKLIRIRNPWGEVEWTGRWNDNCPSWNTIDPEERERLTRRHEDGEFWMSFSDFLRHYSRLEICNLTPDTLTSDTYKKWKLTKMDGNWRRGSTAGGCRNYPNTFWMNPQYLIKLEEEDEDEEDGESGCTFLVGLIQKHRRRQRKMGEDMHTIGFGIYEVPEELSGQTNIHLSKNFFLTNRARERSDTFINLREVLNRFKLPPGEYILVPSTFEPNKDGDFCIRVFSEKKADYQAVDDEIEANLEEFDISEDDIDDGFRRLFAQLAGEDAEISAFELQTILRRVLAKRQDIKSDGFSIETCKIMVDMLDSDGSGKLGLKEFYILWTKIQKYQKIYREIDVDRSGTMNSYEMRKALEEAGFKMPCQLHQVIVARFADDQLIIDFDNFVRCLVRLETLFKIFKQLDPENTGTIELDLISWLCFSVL
Chain of UniProt P33991 (P33991 whole entry, looked up): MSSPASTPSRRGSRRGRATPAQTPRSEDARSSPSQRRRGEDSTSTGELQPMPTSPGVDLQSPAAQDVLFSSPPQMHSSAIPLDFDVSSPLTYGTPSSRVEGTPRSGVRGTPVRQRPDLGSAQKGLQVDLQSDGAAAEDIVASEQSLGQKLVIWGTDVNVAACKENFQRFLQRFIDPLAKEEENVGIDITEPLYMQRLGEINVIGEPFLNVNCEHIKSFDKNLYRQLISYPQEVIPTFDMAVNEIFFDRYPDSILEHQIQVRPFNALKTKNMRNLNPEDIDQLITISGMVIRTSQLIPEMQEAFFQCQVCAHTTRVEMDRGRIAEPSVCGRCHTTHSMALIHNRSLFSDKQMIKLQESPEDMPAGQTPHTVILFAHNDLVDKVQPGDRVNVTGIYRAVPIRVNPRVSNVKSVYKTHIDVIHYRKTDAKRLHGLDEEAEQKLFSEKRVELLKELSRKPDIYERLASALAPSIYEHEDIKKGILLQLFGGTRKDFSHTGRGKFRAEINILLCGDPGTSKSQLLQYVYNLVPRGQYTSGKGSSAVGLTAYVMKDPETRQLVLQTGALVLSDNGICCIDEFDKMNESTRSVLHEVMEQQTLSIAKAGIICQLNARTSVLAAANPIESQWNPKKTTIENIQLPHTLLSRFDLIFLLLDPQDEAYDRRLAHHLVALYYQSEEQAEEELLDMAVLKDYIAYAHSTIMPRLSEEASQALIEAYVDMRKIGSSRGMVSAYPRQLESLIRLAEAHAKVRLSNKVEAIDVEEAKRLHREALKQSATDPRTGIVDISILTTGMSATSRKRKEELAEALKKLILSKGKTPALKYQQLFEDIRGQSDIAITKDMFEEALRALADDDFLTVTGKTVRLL
Chain of UniProt P05455 (P05455 whole entry, looked up): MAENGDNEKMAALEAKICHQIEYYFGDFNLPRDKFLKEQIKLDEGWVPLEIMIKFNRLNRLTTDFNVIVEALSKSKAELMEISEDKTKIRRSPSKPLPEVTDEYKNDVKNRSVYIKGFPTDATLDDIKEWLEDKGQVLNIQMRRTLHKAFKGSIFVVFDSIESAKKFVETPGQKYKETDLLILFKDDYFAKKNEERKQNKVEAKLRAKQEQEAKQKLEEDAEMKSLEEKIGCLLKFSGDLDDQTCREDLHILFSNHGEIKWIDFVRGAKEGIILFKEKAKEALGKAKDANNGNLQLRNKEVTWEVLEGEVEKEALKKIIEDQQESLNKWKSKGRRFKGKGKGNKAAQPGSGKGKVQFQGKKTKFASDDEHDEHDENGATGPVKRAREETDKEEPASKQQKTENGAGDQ
Chain of UniProt P05141 (P05141 whole entry, looked up): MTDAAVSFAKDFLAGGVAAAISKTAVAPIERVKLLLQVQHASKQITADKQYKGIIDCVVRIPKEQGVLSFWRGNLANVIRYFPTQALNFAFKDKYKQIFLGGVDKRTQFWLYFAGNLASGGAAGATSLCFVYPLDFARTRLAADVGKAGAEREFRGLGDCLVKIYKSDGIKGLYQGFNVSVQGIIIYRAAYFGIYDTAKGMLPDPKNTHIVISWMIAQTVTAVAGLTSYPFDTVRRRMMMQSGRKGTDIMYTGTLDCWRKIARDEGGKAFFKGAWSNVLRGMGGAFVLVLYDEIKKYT
Chain of UniProt P00966 (P00966 whole entry): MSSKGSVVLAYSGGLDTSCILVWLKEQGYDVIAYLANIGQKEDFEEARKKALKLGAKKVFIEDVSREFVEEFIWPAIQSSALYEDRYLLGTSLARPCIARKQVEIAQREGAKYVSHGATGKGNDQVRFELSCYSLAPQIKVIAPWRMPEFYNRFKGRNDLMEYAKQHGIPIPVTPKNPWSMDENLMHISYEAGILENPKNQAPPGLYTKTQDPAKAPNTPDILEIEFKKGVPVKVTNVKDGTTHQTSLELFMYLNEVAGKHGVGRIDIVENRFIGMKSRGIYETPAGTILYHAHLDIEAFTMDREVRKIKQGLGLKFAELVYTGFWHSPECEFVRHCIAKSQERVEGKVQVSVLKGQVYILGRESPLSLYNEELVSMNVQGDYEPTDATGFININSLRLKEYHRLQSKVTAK
Chain of UniProt O95757 (O95757 whole entry, looked up): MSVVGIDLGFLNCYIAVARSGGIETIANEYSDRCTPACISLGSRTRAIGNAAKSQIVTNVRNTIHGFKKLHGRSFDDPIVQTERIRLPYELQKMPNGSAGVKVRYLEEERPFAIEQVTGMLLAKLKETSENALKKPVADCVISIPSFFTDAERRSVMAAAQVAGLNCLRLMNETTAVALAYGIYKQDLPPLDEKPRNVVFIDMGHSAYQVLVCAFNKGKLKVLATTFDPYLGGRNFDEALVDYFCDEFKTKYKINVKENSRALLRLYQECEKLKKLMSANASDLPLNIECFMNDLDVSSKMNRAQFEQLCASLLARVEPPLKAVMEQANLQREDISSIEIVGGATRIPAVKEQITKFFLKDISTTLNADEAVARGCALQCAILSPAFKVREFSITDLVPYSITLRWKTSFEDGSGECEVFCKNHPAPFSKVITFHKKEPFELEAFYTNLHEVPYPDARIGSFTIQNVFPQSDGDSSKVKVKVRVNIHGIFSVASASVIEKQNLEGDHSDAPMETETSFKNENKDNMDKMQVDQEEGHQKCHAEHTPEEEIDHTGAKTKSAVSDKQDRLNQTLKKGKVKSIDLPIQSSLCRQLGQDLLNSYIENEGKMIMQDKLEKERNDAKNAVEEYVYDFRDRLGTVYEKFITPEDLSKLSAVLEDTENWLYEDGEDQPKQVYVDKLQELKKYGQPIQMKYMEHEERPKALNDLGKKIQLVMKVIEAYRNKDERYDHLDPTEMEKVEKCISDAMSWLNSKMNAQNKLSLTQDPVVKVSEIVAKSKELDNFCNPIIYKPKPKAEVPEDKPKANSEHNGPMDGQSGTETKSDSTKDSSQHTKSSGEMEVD
Chain of UniProt P30566 (P30566 whole entry): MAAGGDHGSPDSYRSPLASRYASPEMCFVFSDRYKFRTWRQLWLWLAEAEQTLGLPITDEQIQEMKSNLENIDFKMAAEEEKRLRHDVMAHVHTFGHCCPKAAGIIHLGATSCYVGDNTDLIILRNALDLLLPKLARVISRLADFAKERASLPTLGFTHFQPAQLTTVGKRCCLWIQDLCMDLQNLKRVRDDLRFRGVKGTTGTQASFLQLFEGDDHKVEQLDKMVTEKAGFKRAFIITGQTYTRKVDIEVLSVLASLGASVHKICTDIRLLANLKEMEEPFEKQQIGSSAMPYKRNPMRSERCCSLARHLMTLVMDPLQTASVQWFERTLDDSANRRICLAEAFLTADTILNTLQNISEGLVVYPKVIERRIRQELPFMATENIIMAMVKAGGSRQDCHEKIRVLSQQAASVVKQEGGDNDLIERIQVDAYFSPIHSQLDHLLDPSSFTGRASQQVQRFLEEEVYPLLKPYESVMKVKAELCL
Chain of UniProt P11310 (P11310 whole entry, looked up): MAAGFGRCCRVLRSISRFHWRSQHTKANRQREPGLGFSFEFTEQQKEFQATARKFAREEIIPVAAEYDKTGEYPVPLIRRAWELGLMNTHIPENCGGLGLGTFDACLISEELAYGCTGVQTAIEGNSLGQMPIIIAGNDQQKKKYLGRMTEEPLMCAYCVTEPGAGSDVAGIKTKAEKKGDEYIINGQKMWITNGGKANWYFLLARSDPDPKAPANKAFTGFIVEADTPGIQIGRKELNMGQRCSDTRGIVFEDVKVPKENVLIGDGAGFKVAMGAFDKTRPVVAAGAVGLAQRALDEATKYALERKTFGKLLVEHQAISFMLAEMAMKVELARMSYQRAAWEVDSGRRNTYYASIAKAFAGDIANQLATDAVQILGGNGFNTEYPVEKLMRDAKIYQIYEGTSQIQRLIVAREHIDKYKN
Chain of UniProt P10599 (P10599 whole entry, looked up): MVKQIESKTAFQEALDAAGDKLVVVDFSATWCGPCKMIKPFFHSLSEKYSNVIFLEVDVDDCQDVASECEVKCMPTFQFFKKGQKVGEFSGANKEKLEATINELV

Compound in the assay: COC(=O)C#Cc1ccccc1 [methyl 3-phenylpropiolate]
Nature of the assay: log2 ratio of iodoacetamide-alkyne labeling of the cysteine site, DMSO over compound (competition); higher = stronger covalent engagement of the cysteine by the compound, active = 1 or more. The note with it: 500 µM; treatment time 1 h; system: HEK293T cell lysate. In a few lines: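 HEK293T lysate (2 mg/mL) was incubated with electrophile (500 µM) or vehicle for 1 h at ambient temperature and then with iodoacetamide alkyne for 1 h. Labelled proteins were clicked to sCIP-TMT reagents, pooled, digested, enriched on streptavidin and measured by Orbitrap Eclipse LC-MS/MS with FAIMS, with FragPipe quantification. The per-cysteine log2 competition ratio is mean control-channel reporter intensity over mean compound-channel reporter intensity. Across three replicates with duplicate channels, cysteines quantified in only one replicate were excluded.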
ACADM C156 (UniProt P11310): the “log2 ratio of iodoacetamide-alkyne labeling” value (shortened to “log2 ratio”) was 0.666.
Regarding LDHB C294 (UniProt P07195), the “log2 ratio” value is -0.0731.
Consider VDAC2 C13 (UniProt P45880), for which the “log2 ratio” value was 1.11 (active).
Then MBD3 C172 (UniProt O95983), with 0.114; and IMPDH2 C95 (UniProt P12268), with -0.293; and GMPS C631 (UniProt P49915), with 0.369.
Consider PPP2R1A C377 (UniProt P30153), for which the “log2 ratio” value is 0.919.
On to CAPN2 C301 (UniProt P17655), for which the “log2 ratio” value was 2.17 (active).
As to RANBP2 C581 (UniProt P49792), the “log2 ratio” value is 0.41.
Consider PAICS C81 (UniProt P22234), for which the “log2 ratio” value is 0.248.
Then MAP1B C2088 (UniProt P46821), with 0.329.
With TMPO C280 (UniProt P42166), the “log2 ratio” value is 1.09 (active).
TXN C35 (UniProt P10599): the “log2 ratio” value is 1.14 (active).
Consider HSPD1 C442 (UniProt P10809), for which the “log2 ratio” value was 1.2 (active).
Take HSPA4L C421 (UniProt O95757): the “log2 ratio” value was -0.0563.
The result for PARP1 C429 (UniProt P09874) reads 0.192; that for HNRNPA3 C196 (UniProt P51991), -0.0216.
In the case of ETFB C42 (UniProt P38117), the “log2 ratio” value was 0.207.
Turning to DNMT1 C1226 (UniProt P26358), the “log2 ratio” value was -0.0963.
In the case of IDH3A C331 (UniProt P50213), the “log2 ratio” value is 0.257.
For the target SHMT1 C96 (UniProt P34896), the “log2 ratio” value was 0.0443.
Take ATP1A1 C428 (UniProt P05023): the “log2 ratio” value is 0.234.
Then SLC25A5 C160 (UniProt P05141), with 0.177; and UniProt P49753_C401, with 0.0763.
Regarding ADSL C27 (UniProt P30566), the “log2 ratio” value is 0.0306.
Regarding UniProt P49591_C431, the “log2 ratio” value was -0.00377.
For the target CAMLG C123 (UniProt P49069), the “log2 ratio” value is 0.308.
Then PPP2R1A C154 (UniProt P30153), with 0.637; and RANGAP1 C303 (UniProt P46060), with 0.47; and ASS1 C132 (UniProt P00966), with 0.124.
Turning to SFPQ C297 (UniProt P23246), the “log2 ratio” value is -0.122.
With SSB C18 (UniProt P05455), the “log2 ratio” value was -0.139.
The result for MCM4 C162 (UniProt P33991) reads 0.055.
Regarding FASN C1118 (UniProt P49327), the “log2 ratio” value was 0.203.
With FASN C1992 (UniProt P49327), the “log2 ratio” value is 0.0894.
With HSP90B1 C645 (UniProt P14625), the “log2 ratio” value was -0.0466.
The result for SEC24B C562 (UniProt O95487) reads 0.735.
